Experiment in all cases: NCI-60 one-dose screen, 48 h (100 = growth as untreated, 0 = no growth, -100 = all killed)
Test [1] deals with SK-MEL-2 melanoma. As to conditions: 10 µM unless noted.
Test [2] concerns EKVX NSCLC. As to conditions: 10 µM unless noted.
In test [3] the test system is SN12C renal. As to conditions: 10 µM unless noted.
Test [4] has as its system UO-31 renal. Conditions: 10 µM unless noted.
Test [5] relates to TK-10 renal. As to conditions: 10 µM unless noted.
The subject of test [6] is ACHN renal. As to conditions: 10 µM unless noted.
Test [7] relates to CAKI-1 renal. As to conditions: 10 µM unless noted.
The subject of test [8] is A498 renal. As to conditions: 10 µM unless noted.
The test system of test [9] is CCRF-CEM leukemia. As to conditions: 10 µM unless noted.
In test [10] the test system is MOLT-4 leukemia. Conditions: 10 µM unless noted.
Test [11] has as its system SR leukemia. As to conditions: 10 µM unless noted.
For test [12], the system named is RPMI-8226 leukemia. As to conditions: 10 µM unless noted.
Test [13] relates to OVCAR-8 ovarian. Conditions: 10 µM unless noted.
The test system of test [14] is OVCAR-5 ovarian. As to conditions: 10 µM unless noted.
In test [15] the test system is SK-OV-3 ovarian. As to conditions: 10 µM unless noted.
For test [16], the system named is IGROV1 ovarian. Conditions: 10 µM unless noted.
The test system of test [17] is OVCAR-3 ovarian. As to conditions: 10 µM unless noted.
Test [18] deals with HS 578T breast. As to conditions: 10 µM unless noted.
In test [19] the test system is NCI/ADR-RES ovarian. Conditions: 10 µM unless noted.
Test [20] has as its system OVCAR-4 ovarian. Conditions: 10 µM.

SMILES strings stand for the structures. The panel holds about 83,000 compounds, 20% with a hit somewhere; the sample as a whole holds those more often.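 The endpoint reported here, percent growth, reads 100 for growth as untreated, 0 for no net growth and -100 for all cells dead.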 Unmarked numbers belong to inactive results. The source made the active and inactive calls. How the source made its calls: active means growth percent below 10; inactive means the rest.

`CC1(C)CC[C@]2(C(=O)O)CC[C@]3(C)[C@H](CC[C@@H]4[C@@]5(C)CCC(=O)C(C)(C)[C@@H]5CC[C@]43C)[C@H]2[C@H]1OC(=O)C(F)(F)F`: the growth in test [1] was -71.8% [100 µM] (active); in test [2] it was -69.6% [100 µM] (active); in [3], -82.1% [100 µM] (active); in test [4], -96.4% [100 µM] (active); in [5] it was -84.1% [100 µM] (active); in [6], -94.1% [100 µM] (active). Moreover, the growth in [7] was -71.2% [100 µM] (active); in test [8], -81.2% [100 µM] (active); in [9], -25% [100 µM] (active); in test [10], -26.4% [100 µM] (active); in test [11], 14.6% [100 µM]; in test [12] it was -42.9% [100 µM] (active). The growth in test [13] was -81.4% [100 µM] (active); in test [14], -53.1% [100 µM] (active); in test [15], -2.75% [100 µM] (active); in test [16] it was -64.7% [100 µM] (active); in [17] it was -67.4% [100 µM] (active); in test [18], -42.1% [100 µM] (active). Further, in test [19], the growth is -77.6% [100 µM] (active).

Regarding `Cc1ccc(NC(=O)N[C@@H](Cc2cc(F)cc(F)c2)C(=O)N[C@@H]2C(=O)N3CCC[C@H]3C(=O)N3CCOC[C@H]3C(=O)N[C@@H](C)C(=O)N3C[C@H](C)C[C@H]3C(=O)O[C@H]2C)cc1`, the growth in test [1] is 40.7%; in [2] it was 30.6%; in [3], 18.4%; in test [4] it was 28.4%; in [5] it was 60.7%; in test [6] it was 29.7%. Further, the growth was 16.5% in test [7]; -3.1% (active) in [8]; 58.3% in [9]; 41% in [10]; 32% in test [11]; 23% in test [12]. The growth in [13] was 19.8%; in test [14], 38%; in test [20] it was 12.8%; in test [16], 47.2%; in test [17], 18.9%; in [18], 41.9%. Further, the growth in test [19] is 91.5%.

Turning to `CC1(C)CC[C@]2(C(=O)O)CC[C@]3(C)C(=CC[C@@H]4[C@@]5(C)C/C(=C/c6ccco6)C(=O)C(C)(C)[C@@H]5CC[C@]43C)[C@@H]2C1`, the growth in [1] was -69.3% [100 µM] (active); in [2], -19.6% [100 µM] (active); in test [3], -52.3% [100 µM] (active); in test [4], -98.1% [100 µM] (active); in [5], -19.1% [100 µM] (active); in [6] it was -71.8% [100 µM] (active). The growth in test [7] was -35% [100 µM] (active); in test [8], -42.5% [100 µM] (active); in test [9] it was 4.17% [100 µM] (active); in [10], 2.21% [100 µM] (active); in test [11], 21.7% [100 µM]; in test [12], 0.316% [100 µM] (active). Also, the growth in test [13] was 9.39% [100 µM] (active); in test [14], -64.2% [100 µM] (active); in test [15], 0.149% [100 µM] (active); in test [16], -38.7% [100 µM] (active); in test [17], -70% [100 µM] (active); in test [18] it was -5.24% [100 µM] (active). Also, the growth in [19] was -12.6% [100 µM] (active).

With `CC(C)=CC/C=C(/C)[C@H]1CC[C@]2(C)[C@@H]1CC[C@@H]1[C@@]3(C)CCC(=O)NC(C)(C)[C@@H]3CC[C@]12C`, the growth in test [1] was 3.93% [100 µM] (active); in test [2], 29.7% [100 µM]; in [3], -81.2% [100 µM] (active); in test [4], -98.7% [100 µM] (active); in test [5] it was 3.59% [100 µM] (active); in test [6], -63.5% [100 µM] (active). Besides, the growth is 6.46% [100 µM] (active) in test [7]; -16.4% [100 µM] (active) in test [8]; -9.45% [100 µM] (active) in test [9]; -14.3% [100 µM] (active) in [10]; 12.3% [100 µM] in test [11]; -31.4% [100 µM] (active) in [12]. In addition, the growth in test [13] is 0.344% [100 µM] (active); in test [14], 9.08% [100 µM] (active); in [15], 38.6% [100 µM]; in test [16], -67.6% [100 µM] (active); in test [17], -63.9% [100 µM] (active); in test [18] it was -17.7% [100 µM] (active).

For `CC(C)(C)c1cc(C(=O)Nc2ccccc2C(=O)NCCN)cc(C(C)(C)C)c1`, the growth in test [1] was 20.3%; in [2] it was 17.8%; in test [3], -30.8% (active); in [4], 27.9%; in test [5], 75.5%; in test [6], -90.3% (active). In addition, the growth in [7] was 45.4%; in test [8] it was -11.6% (active); in [9] it was -8.48% (active); in test [10] it was 20.6%; in [11] it was -28.6% (active); in test [12], -25% (active). Moreover, the growth in test [13] was -43.7% (active); in test [14] it was 27%; in test [20], 43.3%; in test [16], 46.8%; in [17], 18.9%; in test [18], 75.3%. In addition, the growth in [19] is 23.2%.

On to `CC/C=C(\C)C(CCC)(CN=O)C(=O)OCC` (configuration not stated), for which the growth is 106% in test [1]; 112% in test [2]; 108% in test [3]; 90.4% in [4]; 103% in [5]; 110% in test [6]. Besides, the growth in test [7] is 104%; in test [8], 114%; in [9] it was 101%; in test [10], 90.1%; in [11] it was 87.6%; in [12], 96.3%. In addition, the growth in test [13] is 105%; in [14], 113%; in [15] it was 99.9%; in [16], 118%; in test [17], 127%; in test [18], 143%. Moreover, the growth in [19] was 108%.

As for `C#CCNC(=O)CC[C@]1(C)[C@H]2CC[C@@H]3[C@@H]([C@@](C)(O)CCC=C(C)C)CC[C@@]3(C)[C@]2(C)CC[C@H]1C(=C)C`, the growth in [1] is 49.1% [100 µM]; in [2] it was 71.7% [100 µM]; in [3], 43.9% [100 µM]; in test [4], -95.8% [100 µM] (active); in test [5] it was 70.5% [100 µM]; in test [6], 7.69% [100 µM] (active). The growth in test [7] was 1.83% [100 µM] (active); in test [8], 67.1% [100 µM]; in [9] it was -34.4% [100 µM] (active); in test [10] it was -29% [100 µM] (active); in [11] it was 12.8% [100 µM]; in [12], -7.33% [100 µM] (active). In addition, the growth is 7.74% [100 µM] (active) in test [13]; 55.6% [100 µM] in [14]; 66.6% [100 µM] in test [15]; -62.6% [100 µM] (active) in test [16]; -26.4% [100 µM] (active) in [17]; 35.6% [100 µM] in test [18]. For the same compound, the growth in [19] is 53.6% [100 µM].

(Values after PubChem BioAssay (NCI).)
